High-throughput results (PubChem BioAssay)
ULK1 primary = human ULK1 kinase inhibition, primary screen; O75385; AlphaScreen Atg13 phosphorylation by ULK1, luminescence; inhibition, % at 5.96 µM; actives 1.9% (n = 30,000); in the data active means inhibition above about 43%;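 further: 0% = median of compound wells and 100% = no enzyme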
ASK1 primary = inhibitors of human ASK1 kinase. AlphaScreen MKK6 phosphorylation by ASK1, luminescence. actives 0.99% (n = 22,000). inhibition, % at 7.44 µM; in the data active means inhibition above about 35%;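 further: 0% = median of compound wells and 100% = no enzyme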
Target sequence (Q99683 whole entry, looked up): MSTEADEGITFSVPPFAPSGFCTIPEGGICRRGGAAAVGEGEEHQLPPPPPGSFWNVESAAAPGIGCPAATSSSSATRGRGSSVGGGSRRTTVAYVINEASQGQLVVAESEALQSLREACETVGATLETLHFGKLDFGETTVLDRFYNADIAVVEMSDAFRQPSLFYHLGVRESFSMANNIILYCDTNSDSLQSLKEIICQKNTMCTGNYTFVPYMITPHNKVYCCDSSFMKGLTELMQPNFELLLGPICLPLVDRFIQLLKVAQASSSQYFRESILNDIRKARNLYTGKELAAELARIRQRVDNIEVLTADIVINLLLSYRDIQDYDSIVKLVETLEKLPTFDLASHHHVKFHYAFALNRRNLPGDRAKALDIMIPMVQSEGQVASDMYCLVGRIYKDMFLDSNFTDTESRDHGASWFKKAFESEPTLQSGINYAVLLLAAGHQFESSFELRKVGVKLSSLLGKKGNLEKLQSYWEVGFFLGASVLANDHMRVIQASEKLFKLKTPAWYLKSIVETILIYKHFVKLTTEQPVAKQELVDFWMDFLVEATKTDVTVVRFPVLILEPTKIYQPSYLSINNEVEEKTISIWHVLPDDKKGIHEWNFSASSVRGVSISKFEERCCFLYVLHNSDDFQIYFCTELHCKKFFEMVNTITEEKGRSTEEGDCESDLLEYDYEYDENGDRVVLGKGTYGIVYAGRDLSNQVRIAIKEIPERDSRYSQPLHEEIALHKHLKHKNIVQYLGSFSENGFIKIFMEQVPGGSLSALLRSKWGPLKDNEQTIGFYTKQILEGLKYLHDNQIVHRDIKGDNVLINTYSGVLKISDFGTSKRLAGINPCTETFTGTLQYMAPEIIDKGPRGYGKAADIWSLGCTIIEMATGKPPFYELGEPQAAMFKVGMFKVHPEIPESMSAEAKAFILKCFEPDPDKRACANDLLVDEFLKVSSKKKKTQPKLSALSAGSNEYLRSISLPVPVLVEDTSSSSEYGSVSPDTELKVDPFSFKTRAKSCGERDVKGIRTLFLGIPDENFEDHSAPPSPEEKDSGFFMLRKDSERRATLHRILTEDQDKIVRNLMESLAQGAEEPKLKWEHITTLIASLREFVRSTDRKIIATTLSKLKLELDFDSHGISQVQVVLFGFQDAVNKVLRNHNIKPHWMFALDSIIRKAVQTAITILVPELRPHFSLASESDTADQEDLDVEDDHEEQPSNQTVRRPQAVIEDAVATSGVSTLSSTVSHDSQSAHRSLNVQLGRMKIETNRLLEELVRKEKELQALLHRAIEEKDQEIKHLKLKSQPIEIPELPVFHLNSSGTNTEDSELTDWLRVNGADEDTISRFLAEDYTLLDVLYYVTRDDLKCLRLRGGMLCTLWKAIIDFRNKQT
An asterisk follows results filed as active; . = no result shown. Compounds with a hit are over-represented: about 2.5% of the library has one in this group of screens.

SMILES	ULK1 primary	ASK1 primary
Cc1[nH]ncc1-c1ccc2cnc(Nc3ccc(-n4cnc(N5CCOCC5)n4)cc3)nc2c1	76*	-45
CC(C)S(=O)(=O)Nc1ccc(-c2ccnc(Nc3ccc(S(N)(=O)=O)cc3)n2)cc1	50*	-9
CS(=O)(=O)c1ccc(NCCc2ccccc2)cc1	68*	.
Cn1cc(-c2ccc3cnc(Nc4ccc(-n5cnc(N6CCCC(O)C6)n5)cc4)nc3c2)cn1 (configuration not stated)	79*	6
CNC(=O)c1cncnc1Nc1cc(NC(=O)Cc2ccc(OC)cc2)ncc1C(F)(F)F	15	26
Cc1nc(NC2CCCCC2)cc(-c2ccccc2F)n1	-14	.
O=C(NCCN1CCOCC1)c1ccc(-c2ccc(N3CCOCC3)nc2)s1	5	4
O=C(Nc1ccc(N2CCOCC2)cc1)c1cccc(-n2ncc3ccc(-c4ncn[nH]4)cc32)c1	-15	21
CNC(=O)c1ccccc1Nc1cc(Nc2ccc(F)cc2OC)ncc1C(F)(F)F	87*	-1
O=C(/C=C/c1ccccc1)c1cccc(N2C(=O)C=CC2=O)c1	55*	.
Cc1nn(C)c(C)c1-c1nc(NCCO)c2ncn(-c3ccccc3)c2n1	6	-6
CCn1c(C2NCCc3cc(OC)ccc32)nc2cc(F)c(-c3ccnc(N)n3)cc21 (configuration not stated)	3	-13
NS(=O)(=O)c1ccc(Nc2nccc(-c3ccccc3)n2)cc1	7	8
c1ccc(Nc2nc(Nc3ccncc3)nc3c2ncn3-c2ccccc2)cc1	-4	-7
O=C(NCc1cccc(C(F)(F)F)c1)c1ccc2nc(NCCCN3CCCC3=O)sc2c1	-4	11
COc1ccc(CCNc2nc(Nc3nc4ccccc4n3C)nc3c2ncn3C2CCCCC2)cc1	14	19
FC(F)(F)c1cccc(CNc2nc(NCc3ccc4c(c3)OCO4)nc3nc[nH]c23)c1	-42	2
Cc1cc(NCCN2CCOCC2)nc(N2CCc3ccccc3C2)n1	0	-8
COc1cc(Nc2nc(-c3cccc(C(C)=O)c3)ncc2C)cc(OC)c1OC	25	7
Cc1ncn(-c2ccc(Nc3nccc(-c4cc(F)cc(-c5ccnn5C)c4)n3)cc2)n1	15	19
COc1ccc2c(c1)CC(C(=O)Nc1ccc(-c3cn[nH]c3)cc1OCCO)CO2 (configuration not stated)	6	17
Cc1cc2c(C(C)C)c(O)c(O)c(C=O)c2c(O)c1-c1c(C)cc2c(C(C)C)c(O)c(O)c(C=O)c2c1O	57*	.
CN(C)CCOc1cc(-c2cn[nH]c2)ccc1NC(=O)Nc1ccc(-c2cn[nH]c2)cc1OCCN(C)C	0	19
CNC(=O)c1ccccc1Nc1cc(Nc2ccc(-c3cncnc3)cc2)ncc1C(F)(F)F	70*	-7
Cc1cnc(Nc2cccc(N(C)C)c2)nc1Nc1ccccc1	23	15
SMILES	ULK1 primary	ASK1 primary
FC(F)(F)c1cnc(Nc2ccc(N3CCOCC3)cc2)cc1Nc1cc(C2CC2)[nH]n1	80*	25
Fc1ccc(-c2n[nH]c3ccc(-c4ncn[nH]4)cc23)cc1	71*	-69
O=C(Nc1ccc2[nH]ncc2c1)c1ccc(OC2CCN(Cc3ccccc3)CC2)nc1	1	-9
NC(=O)c1ccccc1Nc1cc(Nc2ccc(-n3cnc(N4CCOCC4)n3)cc2)ncc1C(F)F	51*	-21
Cc1ncn(-c2ccc(Nc3nccc(-c4ccc(N5CCOCC5)cc4)n3)cc2)n1	16	7
NC(=O)c1ccccc1Nc1ccnc(Nc2ccc(N3CCOCC3)cc2)c1	10	9
N#C/C(=C\c1cccc(Br)c1)C(=O)Nc1cc([N+](=O)[O-])ccc1F	39	.
CN(C)CCOc1cc(-c2cn[nH]c2)c(F)cc1NC(=O)[C@H]1Cc2ccccc2CN1C(=O)CN(C)C	2	6
O=C(NC1CC1)C1CCN(c2ccc(N3CCCC3CO)nn2)CC1 (configuration not stated)	6	2
CC1C(=O)Nc2cc(S(C)(=O)=O)ccc2N1C(=O)c1ccc(C(F)(F)F)cc1 (configuration not stated)	3	.
CCN(CC)C(=O)C1CCCN(c2cccc(C(=O)Nc3ccc(N4CCOCC4)cc3)n2)C1 (configuration not stated)	52*	-24
c1ccc(CNc2nc(Nc3ncccn3)nc3c2ncn3-c2ccsc2)cc1	-6	0
N#C/C(=C\c1cccs1)C(=O)Nc1sc2c(c1C(N)=O)CCCC2	-5	.
NS(=O)(=O)c1ccc(Nc2nccc(-c3ccc(NS(=O)(=O)Cc4ccccc4)cc3)n2)cc1	33	-14
N#Cc1cc(-c2ccnc(Nc3ccc(-c4ccccn4)cc3)n2)cc(N2CCOCC2)c1	4	21
COc1cc(Nc2nc(-c3ccccc3)nc3c2ncn3Cc2ccc(C(F)(F)F)cc2)cc(OC)c1OC	-12	-2
c1ccc(-c2nccc(NCCN3CCOCC3)n2)cc1	-6	-7
Nn1cnnc1N/N=C/c1cccc2ccccc12	60*	.
c1cc(Nc2cc(C3CC3)[nH]n2)cc(Nc2ccc(N3CCOCC3)cc2)n1	47*	10
CC(=O)c1cccc(-c2nc(NCc3cccnc3)c3ncn(C(C)C)c3n2)c1	20	-8
Cc1nn(C)c(C)c1-c1nc2ccc(C(=O)Nc3ccc(N4CCOCC4)cc3)cc2s1	6	25
c1cn(-c2ccc(Nc3nc(NC4CC4)c4[nH]cnc4n3)cc2)cn1	57*	-69
Cc1nc2cc(-c3ccnc(Nc4cccc(C(=O)NC(C)C)c4)n3)ccc2c(=O)n1C1CC1	9	-2
CC(C)n1c(N2CCOCC2)nc2c(NC3CCN(Cc4ccccc4)CC3)ncnc21	5	-13
COc1ccc(Cn2cc(Nc3nc(C4COc5ccc(OC)cc5C4)nc4ccccc34)cn2)cc1 (configuration not stated)	-29	2
SMILES	ULK1 primary	ASK1 primary
O=C(NC1CC1)c1ccc(-c2cc(NCc3cccc(C(F)(F)F)c3)ncn2)cc1	1	1
O=C(NCCN1CCOCC1)c1ccnc(-n2ncc3cc(Nc4ccc(F)cc4Cl)ccc32)c1	-36	-10
O=C(Nc1ccc2[nH]ncc2c1)C1CCN(C(=O)[C@H](O)COc2ccc(Br)cc2)C1 (some centres not stated)	-4	-19
Oc1ccc(CCNc2nc(Nc3ccncc3)nc3nc[nH]c23)cc1	51*	-71
CO/C(C)=C/c1sc2ccccc2[n+]1C	-7	.
c1ccc2oc(-c3ccncc3)cc2c1	-7	.
COc1cc(NC(C)CCCN)c2ncccc2c1 (configuration not stated)	64*	.
CCCC1=NN2C(=N)/C(=C/c3ccccc3OC)C(=O)N=C2S1	1	.
CCCn1cc(-c2ccc(Nc3nccc(-c4cncc(N5CCOCC5)c4)n3)cc2)cn1	0	6
COc1ccc(-c2nc(N)c3ncn(C4CCCCC4)c3n2)cc1	-19	-1
Cc1ccc(-c2cccc3cnc(NC4CCC(O)CC4)nc23)cn1 (configuration not stated)	14	-5
CCCNc1nc(Nc2ccc3ncccc3c2)nc2nc[nH]c12	49*	-27
CNC(=O)c1ccccc1Nc1cc(Nc2ccc(N3CCOCC3)cc2)ncc1C(N)=O	85*	-12
COc1cc(Nc2nc(Nc3ccccn3)nc3c2ncn3-c2ccccc2)cc(OC)c1OC	-1	9
CC(=O)Nc1ccc(Nc2cc(Nc3ccncc3)nc(N)n2)cc1	2	-1
CNC(=O)c1ccccc1Nc1cc(Nc2cccc(C)n2)ncc1C(F)(F)F	90*	-1
Cc1cnc(Nc2ccncc2)nc1NCCOc1ccccc1	50*	6
CC(=O)Nc1ccc(Nc2nc(Nc3ccc4ncccc4c3)nc3c2ncn3C(C)C)cc1	34	-8
